According to PubChem BioAssay (Tox21):
Results filed as inconclusive are left out. A number with no mark means an inactive call. Activity calls are given as the source filed them. Calls follow the shape of the full dose curve.
% is scaled to controls: 0 for no effect and ±100 for the full control effect; potency is read from the fitted curve at half-maximal effect.

Assay: p53 small molecule agonists, cell-based qHTS assay with rat liver microsomes: qHTS cell viability counter screen (AID 1963580); also: nearly all actives have a fitted effect of over 45% in size
Settings: p53RE-bla HCT-116 + rat microsomes, ATP viability, 16 h; series mostly up to 66 µM; activity change, negative = cytotoxicity: at the top concentration
Excerpt: National Center for Advancing Translational Sciences [NCATS]
Division of Preclinical Innovation [DPI]
U.S. Environmental Protection Agency [EPA]
National Institutes of Environmental Health Sciences [NIEHS]
National Toxicology Program [NTP]
U.S. Food and Drug Administration [FDA]
p53, a tumor suppressor protein, is activated following cellular insult, including DNA damage and other cellular stresses. The activation of p53 regulates cell fate by inducing DNA repair, cell cycle arrest, apoptosis, or cellular senescence. The activation of p53, therefore, is a good indicator of DNA damage and other cellular stresses. The CellSensor p53RE-bla HCT-116 cell line contains a stably integrated beta-lactamase reporter gene under control of the p53 response elements. The activation of the reporter gene under culture conditions can be detected by fluorescence intensity. This cell line was used to screen the Tox21 10K compound library in the condition of presence of rat liver microsomes and to identify agonists that activate the p53 signaling pathway after in vitro metabolic activation (Ooka et al., Archive of Toxicology 96:1975-1987, 2022). The cytotoxicity of the Tox21 compound library against the p53 RE-bla HCT-116 cell line was tested in parallel by measuring the intra cellular ATP content in the same wells.
Tox21 Assay Protocol Summary:
The p53RE-bla cells were dispensed at 4,000cells/3ul/well in 1536-well black-clear bottom plates. After the assay plates were incubated at 37 C, 5% CO2 incubator for 5 hours, 23 nL of compounds dissolved in DMSO, positive controls or DMSO only was transferred to the assay plate. Following compound addition, 3 uL of rat liver microsomes (Molecular Toxicology, Boone, NC) at final concentration of 0.5 mg/mL and 1uL of B-Nicotinamide adenine dinucleotide 2'-phosphate (NADPH) at final concentration of 0.5 mg/mL were transferred to the assay plate. The plates were incubated at 37 C for 16 hours. 1 uL of LiveBLAzer detection mixture was added to each well and the plates were incubated at room temperature in the dark for 2 h. Fluorescence intensity at 460 and 530 nm emission and 405 nm excitation were measured by an Envision plate reader. For cell viability readout that measures cytotoxicity, 4 ul/well of CellTiter-Glo reagent was added into the assay plates using a Flying Reagent Dispenser. After 30 min incubation at room temperature, the luminescence intensity in the plates was measured using a ViewLux plate reader.
For `Nc1ccc([N+](=O)[O-])cc1[N+](=O)[O-]`, the “activity change, negative = cytotoxicity” value was 5.09%.
For `N#Cc1cc(I)c(O)c(I)c1`, the Potency was 45.8 µM (active).
With `CCC(CC)(CNC(=O)CCCO)c1cccc(OC)c1` the “activity change, negative = cytotoxicity” value was 0.691% [at 30.3 µM].
For `CCCOc1nn(C(=O)NS(=O)(=O)c2ccccc2C(=O)OC)c(=O)n1C`, the “activity change, negative = cytotoxicity” value was 0.657%.
In the case of `[O]=[Cd]`, the “activity change, negative = cytotoxicity” value is reported as -10%.
For `CC(Cc1ccc2c(c1)OCO2)NO` (stereo not given), the “activity change, negative = cytotoxicity” value was -9.38%.
With `NC(=O)CI` the “activity change, negative = cytotoxicity” value was -7.37%.
For `N#C/C=C/c1ccccc1`, the “activity change, negative = cytotoxicity” value was -5.57%.
With `Oc1ccc(Cl)c(Cl)c1Cl` the “activity change, negative = cytotoxicity” value was -28.8%.
In the case of `COc1cc(Cl)c(OC)cc1Cl`, the “activity change, negative = cytotoxicity” value is reported as -11.8%.
With `SCc1ccccc1` the “activity change, negative = cytotoxicity” value was 9.61%.
For `O=C(Nc1ccccc1-c1ccc(Cl)cc1)c1cccnc1Cl`, the “activity change, negative = cytotoxicity” value was -10.3%.
With `CCc1cc2c(s1)-n1c(C)nnc1CN=C2c1ccccc1Cl` the “activity change, negative = cytotoxicity” value was -4.08% [at 30.3 µM].
With `S=C=Nc1cccc2ccccc12` the “activity change, negative = cytotoxicity” value was 0.135%.
With `O=c1[nH]oc2c1CCNC2` the “activity change, negative = cytotoxicity” value was 1.28% [at 30.3 µM].
For `CC(C)(C)c1ccc(OP(=O)(Oc2ccccc2)Oc2ccccc2)cc1`, the “activity change, negative = cytotoxicity” value was -0.798%.
With `COc1cnc(OC)n2nc(NS(=O)(=O)c3c(OCC(F)F)cccc3C(F)(F)F)nc12` the “activity change, negative = cytotoxicity” value was 1.93%.
With `CCOc1cc(Oc2ccc(C(F)(F)F)cc2Cl)ccc1[N+](=O)[O-]` the Potency was “inactive”.
With `CN(C)C(=O)Nc1cccc(OC(=O)NC(C)(C)C)c1` the “activity change, negative = cytotoxicity” value was 14.3%.
In the case of `CCOc1cccc(C2(N3CCN(c4ccccc4)CC3)CCC(C)CC2)c1` (stereo not given), the “activity change, negative = cytotoxicity” value is reported as -5.78%.
For `CCC(Cl)CCl` (stereo not given), the “activity change, negative = cytotoxicity” value was 1.78%.
In the case of `CC(C)NCC(O)c1ccccc1Cl` (stereo not given), the “activity change, negative = cytotoxicity” value is reported as -4.06% [at 30.3 µM].
For `CCO/N=C(\CC)C1=C(O)CC(c2c(C)cc(C)cc2C)CC1=O` (stereo not given), the “activity change, negative = cytotoxicity” value was 13.9%.
For `NC(=O)CS(=O)C(c1ccccc1)c1ccccc1` (stereo not given), the “activity change, negative = cytotoxicity” value was -6.39% [at 30.3 µM].
In the case of `O=C(Nc1ccccc1)Nc1ccnc(Cl)c1`, the “activity change, negative = cytotoxicity” value is reported as -10.2%.
For `O=C1CN2CCOC2(c2ccccc2Cl)c2cc(Cl)ccc2N1` (stereo not given), the “activity change, negative = cytotoxicity” value was 7.18% [at 30.3 µM].
With `C#CCN1C(=O)COc2cc(F)c(N3C(=O)C4=C(CCCC4)C3=O)cc21` the “activity change, negative = cytotoxicity” value was -1.79%.
For `O=S(=O)(O)c1cc(O)ccc1O`, the “activity change, negative = cytotoxicity” value was -4.27%.
With `CCCN1CCC[C@@H]2Cc3nc(N)ncc3C[C@H]21` the “activity change, negative = cytotoxicity” value was -8.45% [at 30.3 µM].
For `Oc1ccc([C@H]2CNCc3c2ccc(O)c3O)cc1O`, the “activity change, negative = cytotoxicity” value was 4.48% [at 30.3 µM].
In the case of `CCOC(=O)/C=C(C)/C=C/C[C@@H](C)CCCC(C)C`, the “activity change, negative = cytotoxicity” value is reported as -20.4%.
With `CCCSP(=S)(OCC)Oc1ccc(Cl)cc1Cl` (stereo not given) the “activity change, negative = cytotoxicity” value was -0.571%.
For `CCOc1cc(C(C)(C)C)ccc1C1COC(c2c(F)cccc2F)=N1` (stereo not given), the “activity change, negative = cytotoxicity” value was -12.9% [at 30.3 µM].
Work on `CC(=O)[O-].CC(=O)[O-].CC(=O)[O-].[Sb+3]` yielded an activity change, negative = cytotoxicity of -3.59% [at 2.33 µM].
With `C#CC(C)(C)O` the “activity change, negative = cytotoxicity” value was 2.86%.
For `NC1=NC(=O)C(c2ccccc2)O1` (stereo not given), the “activity change, negative = cytotoxicity” value was 0.123% [at 30.3 µM].
In the case of `CON(C)C(=O)Nc1ccc(Br)c(Cl)c1`, the “activity change, negative = cytotoxicity” value is reported as 0.995%.
With `N#CCCSCCC#N` the “activity change, negative = cytotoxicity” value was -1.16%.
In the case of `BrCC(Br)C1CCC(Br)C(Br)C1` (stereo not given), the “activity change, negative = cytotoxicity” value is reported as -13.9%.
For `O=[N+]([O-])c1cccc(CCl)c1`, the “activity change, negative = cytotoxicity” value was -1.25%.
